From PubChem BioAssay (NCATS)
Inconclusive results are not listed. Active and inactive are the calls of the source. Calls come from the whole dose curve; as a rule, active = well fitted cell-killing curve with a large enough effect; inconclusive = small, poorly fitted or top-dose-only effect, or effect the other way; inactive = flat fitted curve, though single readings scatter.

Experiments:
Test in all cases: Primary qHTS to identify gynecologic anti-cancer compounds using libraries of approved drugs and bioactive compounds (AID 1345084); note: nearly all actives have a fitted effect of over 55% in size
Settings in all cases: Gynecologic cancer cell panel viability, ATPlite luminescence, 48 h; series mostly up to 57.5 µM
JEG-3 = system: JEG-3
Method in brief: (§1)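 Cells, 1,000 per well, plated 16 h, then exposed 48 h at 37 C to compounds. Viability by ATPlite luminescence after 15 min at room temperature.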

OV90 = system: OV90
Method in brief: as §1

PA-1 = system: PA-1
Method in brief: as §1

SKOV3 = system: SKOV3
Method in brief: as §1

Tov-21-G = system: Tov-21-G
Method in brief: as §1

Tov112D = system: Tov112D
Method in brief: as §1
% is set by controls: 0 for no effect and ±100 for the full control effect.

CC1CCC2(O1)C(C)(C)CC(O[C@@H]1O[C@H](CO[C@@H]3OC[C@](O)(CO)[C@H]3O)[C@@H](O)[C@H](O)[C@H]1O)CC2(C)O (stereo partly specified)
inactive: Potency (JEG-3) | Potency (OV90) | Potency (PA-1) | Potency (SKOV3) | Potency (Tov-21-G) | Potency (Tov112D)

CC(=O)O[C@@H]1C[C@@]23C[C@@]24CC[C@H](OC2OC[C@@H](O)[C@H](O)[C@H]2O)C(C)(C)[C@@H]4CC[C@H]3[C@]2(C)CC3OC4(C[C@@H](C)C3[C@@]12C)OCC1(C)OC14 (stereo partly specified)
inactive: Potency (JEG-3) | Potency (OV90) | Potency (PA-1) | Potency (SKOV3) | Potency (Tov-21-G) | Potency (Tov112D)

CC(=O)OC1C(O)CC(O[C@@H]2O[C@H](CO)[C@@H](O)[C@H](O)[C@H]2O)C2CCC3C(=O)OC(c4ccoc4)CC3(C)C21 (stereo partly specified)
inactive: Potency (JEG-3) | Potency (OV90) | Potency (PA-1) | Potency (SKOV3) | Potency (Tov-21-G) | Potency (Tov112D)

CC(C)c1nc(N(C)S(C)(=O)=O)nc(-c2ccc(F)cc2)c1/C=C/[C@@H](O)C[C@@H](O)CC(=O)O
inactive: Potency (JEG-3) | Potency (OV90) | Potency (PA-1) | Potency (SKOV3) | Potency (Tov-21-G) | Potency (Tov112D)

N#Cc1ccnc(N2C(=O)CC[C@H]2C(=O)N(c2cncc(F)c2)[C@H](C(=O)NC2CC(F)(F)C2)c2ccccc2Cl)c1
inactive: Potency (JEG-3) | Potency (OV90) | Potency (PA-1) | Potency (SKOV3) | Potency (Tov-21-G) | Potency (Tov112D)

C[C@@H]1C(=O)O[C@H]2CC34[C@H]5C[C@@H](C(C)(C)C)C36[C@@H](OC(=O)[C@@H]6O)O[C@@]4(C(=O)O5)[C@]21O (stereo partly specified)
inactive: Potency (JEG-3) | Potency (OV90) | Potency (PA-1) | Potency (SKOV3) | Potency (Tov-21-G) | Potency (Tov112D)

OCc1ccccc1O[C@@H]1O[C@H](CO)[C@@H](O)[C@H](O)[C@H]1O
inactive: Potency (JEG-3) | Potency (OV90) | Potency (PA-1) | Potency (SKOV3) | Potency (Tov-21-G) | Potency (Tov112D)

C=C1CC[C@H]2[C@@](C)(CCC[C@@]2(C)C(=O)O)[C@@H]1CCC(C)CCO (stereo partly specified)
inactive: Potency (JEG-3) | Potency (OV90) | Potency (PA-1) | Potency (SKOV3) | Potency (Tov-21-G) | Potency (Tov112D)

CCC/C=C/C(=O)O[C@H]1CC(C)(C)CC2[C@]13[C@H](O)O[C@@]21CCC2[C@@]4(C)CC[C@H](O[C@@H]5O[C@H](C(=O)O)[C@@H](O)[C@H](O[C@@H]6O[C@H](CO)[C@H](O)[C@H](O)[C@H]6O[C@@H]6O[C@@H](C)[C@H](O)[C@@H](O)[C@H]6O[C@@H]6OC[C@](O)(CO)[C@H]6O)[C@H]5O[C@@H]5O[C@H](CO)[C@H](O)[C@H](O)[C@H]5O)C(C)(C)C4CC[C@@]2(C)[C@]1(C)C[C@H]3OC(C)=O (stereo partly specified)
inactive: activity change, negative = cytotoxicity (JEG-3) -6.17% [at 6.55 µM] | activity change, negative = cytotoxicity (OV90) -0.93% [at 6.55 µM] | activity change, negative = cytotoxicity (PA-1) -0.307% [at 6.55 µM] | activity change, negative = cytotoxicity (SKOV3) 13% [at 6.55 µM] | activity change, negative = cytotoxicity (Tov-21-G) 0.0885% [at 6.55 µM] | activity change, negative = cytotoxicity (Tov112D) 1.84% [at 6.55 µM]

CC(C)[C@H]1CCC(CO)=C[C@@H]1/C=C(\CO)C(=O)O
inactive: Potency (JEG-3) | Potency (OV90) | Potency (PA-1) | Potency (SKOV3) | Potency (Tov-21-G) | Potency (Tov112D)

COc1cc(-c2cccc(O)c2)cc2c1OCO2
inactive: Potency (JEG-3) | Potency (OV90) | Potency (PA-1) | Potency (SKOV3) | Potency (Tov-21-G) | Potency (Tov112D)

CC1(CO)CC2C(O)C(=O)C3(CO)CC3(C)C2C1 (stereo unspecified)
inactive: Potency (JEG-3) | Potency (OV90) | Potency (PA-1) | Potency (SKOV3) | Potency (Tov-21-G) | Potency (Tov112D)

CC1CCC2C(C)(C)C(O)CCC2(C)C12Cc1c(O)cc3c(c1O2)CN(C(CCC(N)=O)C(=O)O)C3=O (stereo unspecified)
inactive: Potency (JEG-3) | Potency (OV90) | Potency (PA-1) | Potency (SKOV3) | Potency (Tov-21-G) | Potency (Tov112D)

CC(C)CC(=O)OC[C@H]1O[C@@](COC(=O)CC(C)C)(O[C@H]2O[C@H](CO)[C@@H](O)[C@H](O)[C@H]2O)[C@@H](OC(=O)CC(C)C)[C@@H]1OC(=O)CC(C)C
inactive: Potency (JEG-3) | Potency (OV90) | Potency (PA-1) | Potency (SKOV3) | Potency (Tov-21-G) | Potency (Tov112D)

COCCCNCC1COc2ccccc2O1 (stereo unspecified)
inactive: Potency (JEG-3) | Potency (OV90) | Potency (PA-1) | Potency (SKOV3) | Potency (Tov-21-G) | Potency (Tov112D)

CC1[C@@H](O)[C@@H](O)C2[C@]3(C)C(C[C@H]4OC(=O)[C@H](O)[C@]1(O)[C@@]24C)C(C)(O)C[C@H](O)[C@H]3O (stereo partly specified)
inactive: Potency (JEG-3) | Potency (OV90) | Potency (PA-1) | Potency (SKOV3) | Potency (Tov-21-G) | Potency (Tov112D)

NCc1c[nH]c(=S)n1C1CCc2c(F)cc(F)cc2C1 (stereo unspecified)
inactive: Potency (JEG-3) | Potency (OV90) | Potency (PA-1) | Potency (SKOV3) | Potency (Tov-21-G) | Potency (Tov112D)

CC(=O)OC[C@@]12[C@H](O)C[C@]3(C)C(=CCC4[C@@]5(C)CC[C@H](O[C@@H]6O[C@H](C(=O)O)[C@@H](O[C@@H]7O[C@H](CO)[C@@H](O)[C@H](O)[C@H]7O)[C@H](O)[C@H]6O[C@@H]6O[C@H](CO)[C@@H](O)[C@H](O)[C@H]6O)[C@](C)(CO)C5CC[C@]43C)[C@@H]1CC(C)(C)[C@@H](OC(C)=O)[C@@H]2O (stereo partly specified)
inactive: activity change, negative = cytotoxicity (JEG-3) -2.75% [at 11.6 µM] | activity change, negative = cytotoxicity (OV90) -1.56% [at 11.6 µM] | activity change, negative = cytotoxicity (PA-1) 0.948% [at 11.6 µM] | activity change, negative = cytotoxicity (SKOV3) 8.16% [at 11.6 µM] | activity change, negative = cytotoxicity (Tov-21-G) 2.04% [at 11.6 µM] | activity change, negative = cytotoxicity (Tov112D) 1.86% [at 11.6 µM]

CC1CCCC2OC2C(=O)c2c(O)cc(O)cc2CC(=O)O1 (stereo unspecified)
inactive: Potency (JEG-3) | Potency (OV90) | Potency (PA-1) | Potency (SKOV3) | Potency (Tov-21-G) | Potency (Tov112D)

CC1CCC2(C)C(CC(O)C(O)C23CO3)C1(C)CCC1=CC(O)OC1=O (stereo unspecified)
inactive: Potency (JEG-3) | Potency (OV90) | Potency (PA-1) | Potency (SKOV3) | Potency (Tov-21-G) | Potency (Tov112D)

C=C1CC2C3(C)C(O)CC(=O)C(C)(C)C3C(OC(C)=O)C(OC(C)=O)C2(C)C2C(=O)OC(C)(C(=O)OC)C(=O)C12C (stereo unspecified)
inactive: Potency (JEG-3) | Potency (OV90) | Potency (PA-1) | Potency (SKOV3) | Potency (Tov-21-G) | Potency (Tov112D)
